# Reference: PubChem BioAssay (NCATS)
# Results filed as inconclusive are left out. A call without a number means that no potency is given here. Values without a mark were called inactive. Active and inactive are the calls of the source. The call rests on the fitted dose curve; in most records, active means well fitted inhibition curve with a large enough effect; inconclusive means small, poorly fitted or top-dose-only effect; inactive means flat fitted curve, though single readings scatter.
# Columns and labels:
# [1] = test system: PC15; assay: qHTS profiling for inhibitors of Plasmodium falciparum proliferation (AID 504749); further: potency means the concentration at half of the fitted maximal effect; settings: P. falciparum in erythrocytes, SYBR Green DNA, 72 h; series mostly up to 28.7 µM
# Procedure, shortened: (§1)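 P. falciparum-infected erythrocytes (0.3% parasitemia, 2.5% hematocrit final) were exposed to compounds for 72 h at 37 C in 5% CO2, then lysed with SYBR Green buffer overnight at room temperature; parasite DNA fluorescence was normalized to artemisinin and DMSO controls.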
# [2] = test system: PC26; assay: as above; settings: P. falciparum in erythrocytes, SYBR Green DNA, 72 h; series mostly up to 28.7 µM
# Procedure, shortened: as §1
# [3] = test system: PC49; assay: as above; settings: P. falciparum in erythrocytes, SYBR Green DNA, 72 h; series mostly up to 28.7 µM
# Procedure, shortened: as §1
# [4] = test system: TAB109; assay: as above; settings: P. falciparum in erythrocytes, SYBR Green DNA, 72 h; series mostly up to 28.7 µM
# Procedure, shortened: as §1
# [5] = test system: W2; assay: as above; settings: P. falciparum in erythrocytes, SYBR Green DNA, 72 h; series mostly up to 28.7 µM
# Procedure, shortened: as §1
# [6] = test system: HaCat; assay: Cytotoxic Profiling of Annotated Libraries Using Quantitative High-Throughput Screening (AID 1296008); settings: Five cell lines viability, CellTiter-Glo ATP luminescence, 48-72 h; max response: stronger effect = lower value
# Procedure, shortened: (§2)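 Compounds were pin-transferred onto cells and incubated 48 or 72 hr at 37 degree Celsius, 95% humidity. CellTiter-Glo was added, plates sat 10 min at room temperature, then ATP-coupled luminescence was imaged as the viability read-out.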
# [7] = test system: NIH3T3; assay: as above; settings: Five cell lines viability, CellTiter-Glo ATP luminescence, 48-72 h; max response: stronger effect = lower value
# Procedure, shortened: as §2
# [8] = test system: HACAT; assay: qHTS assay to identify novel small-molecules to repurpose for Merkel cell carcinoma treatment (AID 1296009); settings: MCC and control cell lines, CellTiter-Glo viability, 72 h; at 44.8 µM (top of the series) unless noted; further: potency means the concentration at half of the fitted maximal effect
# Procedure, shortened: (§3)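 Cells exposed to NPC (8-point) and MIPE (11-point) compound dilutions for 72 hr at 37 degree celsius; viability read by CellTiter-Glo luminescence, normalized to no-cell and DMSO in-plate controls.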
# [9] = test system: MCC-13; assay: as above; settings: MCC and control cell lines, CellTiter-Glo viability, 72 h; series mostly up to 46 µM
# Procedure, shortened: as §3
# [10] = test system: MCC-26; assay: as above; settings: MCC and control cell lines, CellTiter-Glo viability, 72 h; series mostly up to 46 µM
# Procedure, shortened: as §3
# [11] = test system: MKL-1; assay: as above; settings: MCC and control cell lines, CellTiter-Glo viability, 72 h; series mostly up to 46 µM
# Procedure, shortened: as §3
# [12] = test system: CRL-7250; assay: as above; settings: MCC and control cell lines, CellTiter-Glo viability, 72 h; at 44.8 µM (top of the series) unless noted
# Procedure, shortened: as §3
# [13] = test system: KB-3-1; assay: Cytotoxic Profiling of Annotated Libraries Using Quantitative High-Throughput Screening (AID 1296008); settings: Five cell lines viability, CellTiter-Glo ATP luminescence, 48-72 h; max response: stronger effect = lower value
# Procedure, shortened: as §2
# Further: nearly all actives have a fitted effect of over 60% in size.
smiles,measurement,setting,value
C#C[C@]1(O)CC[C@H]2[C@@H]3CCC4=CC(=O)CCC4=C3C=C[C@@]21CC,Potency,[1],6.31 µM (active)
same,Potency,[2],6.01 µM (active)
same,Potency,[3],8.91 µM (active)
same,Potency,[4],12.6 µM (active)
same,Potency,[5],7.57 µM (active)
same,outcome,[6],inactive
same,max response,[7],-4.44%
same,outcome,[8],inactive
same,Potency,[9],inactive
same,Potency,[10],inactive
same,Potency,[11],inactive
O=C(CCCN1CCN(c2ccccn2)CC1)c1ccc(F)cc1,outcome,[12],inactive
NS(=O)(=O)c1cc2c(cc1Cl)NCNS2(=O)=O,outcome,[12],inactive
COc1cc(N)c(Cl)cc1C(=O)NC1CCN(Cc2ccccc2)CC1,outcome,[12],inactive
CC(=O)[C@H]1CC[C@H]2[C@@H]3CC=C4C[C@@H](O)CC[C@]4(C)[C@H]3CC[C@]12C,outcome,[12],inactive
C[C@]12CCC(=O)C=C1[C@@H]1C[C@@H]1[C@H]1[C@@H]3[C@@H]4C[C@@H]4[C@@]4(CCC(=O)O4)[C@@]3(C)CC[C@@H]12,outcome,[12],inactive
COc1ccc(CN2CCN(C(c3ccc(F)cc3)c3ccc(F)cc3)CC2)c(OC)c1OC,outcome,[12],inactive
O=C(OCC(COC(=O)c1cccnc1)(COC(=O)c1cccnc1)COC(=O)c1cccnc1)c1cccnc1,outcome,[12],inactive
CC(=O)[C@@]1(O)CC[C@H]2[C@@H]3CCC4=CC(=O)CC[C@]4(C)[C@H]3CC[C@@]21C,outcome,[12],inactive
Cc1nnc(C(=O)NC(C)(C)c2nc(C(=O)NCc3ccc(F)cc3)c(O)c(=O)n2C)o1,outcome,[12],inactive
Nc1c2c(nc3ccccc13)CCCC2,outcome,[12],inactive
CCOc1ccccc1C(N)=O,outcome,[12],inactive
Clc1ccc(CSC(Cn2ccnc2)c2ccc(Cl)cc2Cl)cc1 (stereo not drawn),max response,[13],-15.3%
O=C(O)CCC(=O)c1ccc(-c2ccccc2)cc1,outcome,[12],inactive
C=C1c2cccc(O)c2C(O)=C2C(=O)[C@]3(O)C(O)=C(C(N)=O)C(=O)[C@@H](N(C)C)[C@@H]3[C@@H](O)[C@H]12,outcome,[12],inactive
CSc1ccc(/C=C2/C(C)=C(CC(=O)O)c3cc(F)ccc32)cc1,outcome,[12],inactive
CC(C)Cn1cnc2c1c(=O)n(C)c(=O)n2C,outcome,[12],inactive
COc1ccc2c3c1O[C@H]1[C@@H](O)C=C[C@H]4[C@@H](C2)N(C)CC[C@@]341,max response,[13],-15%
same,Potency,[9],23.8 µM (active)
same,Potency,[11],10.7 µM (active)
O=C(c1ccc(F)cc1)C1CCN(CCn2c(=O)[nH]c3ccccc3c2=O)CC1,outcome,[12],inactive
CCOc1cc(N)c(Cl)cc1C(=O)NCC1CN(Cc2ccc(F)cc2)CCO1 (stereo not drawn),outcome,[12],inactive
NCCNC(=O)c1ccc(Cl)cn1,outcome,[12],inactive
N[C@H](C(=O)O)[C@@H](O)c1ccc(O)c(O)c1,outcome,[12],inactive
CCCc1ncc(C[n+]2ccccc2C)c(N)n1,outcome,[12],inactive
CC(=O)N1C[C@H](O)C[C@H]1C(=O)O,outcome,[12],inactive
Cc1c(N(C)C)c(=O)n(-c2ccccc2)n1C,outcome,[12],inactive
CCCCNc1cc(C(=O)O)cc(S(N)(=O)=O)c1Oc1ccccc1,outcome,[12],inactive
CCN1CCCC(OC(=O)C(c2ccccc2)c2ccccc2)C1 (stereo not drawn),outcome,[12],inactive
CN(C)C(=O)Oc1cccc([N+](C)(C)C)c1,outcome,[12],inactive
CCNC(=O)NCc1cccc(Cl)c1,outcome,[12],inactive
Cc1cc(O)c(C)c(C)c1O,outcome,[12],inactive
OCCN1CCN(CCCN2c3ccccc3C=Cc3ccccc32)CC1,outcome,[12],inactive
